Here are results for 40 sequences from the OligoGym collection.
Note: reference of the scale not given here.

One test addresses CASP8. Briefly: pooled miR-30 sensor sort-seq; sequence = guide strand. To be noted: shRNA.
On to TTCTTCTGAAATCTGATAGAGC, for which the sensor-assay potency score (higher = more potent) was -0.601. Same read-out and setting: as for TTCTTGTCATCCTTGTTGCTTA, the figure is -0.496; as for TAGATTTGCTCTACTGTGCAGT, 0.44; as for TAACCTGCCTAACTCCACGTGC, -0.566. The same measure, in the same setting: with TAGTTGATAGATAACAATCTGA the figure was -0.246; with TTGAGGTGATGATAAATCCATT, -0.92. Same read-out and setting: as for TTCATAGTTCACTTCAGTCAGG, the figure is -0.715; as for ATAGATAACAATCTGAATCATA, -0.657.

Another test deals with CASQ1. The test is described as above. Conditions: shRNA.
TTCTTTGCCACCTTGCTGTCGA: the sensor-assay potency score (higher = more potent) is 0.0735. TTGACAATCTCCTCTTCGCTAT yielded a sensor-assay potency score (higher = more potent) of -0.427. In the case of ATCCTTCTCAGAGTCTACCAGC, the sensor-assay potency score (higher = more potent) is -1.1. The same measure, in the same setting: with TTCTCAGAGTCTACCAGCCCGA the figure was -1.38; with TTCTTGAACACATTCTTGTAGT, 0.249. As to ATACTTCTTGAACACATTCTTG, the sensor-assay potency score (higher = more potent) is -1.25. Regarding TTGTAATGCTCTGAGTCTTTGC, the sensor-assay potency score (higher = more potent) was -1.04. TACAGGATTAGAGAGAGTGGGG: the sensor-assay potency score (higher = more potent) was -0.52. The same measure, in the same setting: as for TTGAGAGTCTCTAAGAACTCGA, the figure is -0.0687; as for ATGCTCTGAGTCTTTGCTCTTG, -1.26. TTCACCTTCAATCAATTCCACA: the sensor-assay potency score (higher = more potent) was -1.32. For AACACATTCTTGTAGTTCTTTG, the sensor-assay potency score (higher = more potent) was -0.85. TACATTAACAAGTGATTGCTGA: the sensor-assay potency score (higher = more potent) came out at 0.512. For TTGTCTTCTAGGACTTGGGCTG, the sensor-assay potency score (higher = more potent) was -0.338. Still for that read-out and setting: as for TAGTTCTTTGCATTGACATTGA, the figure is -0.428; as for TTGTGAGGCCTTGTCATCCTCG, -0.34; as for TTGATCACACGGTCCACACCAT, -0.226. The sequence TAGGACATCAAGCAGAAACTCC yielded a sensor-assay potency score (higher = more potent) of -0.771. In turn, TCTCTAAGAACTCGAAACCATC had a sensor-assay potency score (higher = more potent) of -1.47. TTCATGGTAGAGGAGTGCCAGC: the sensor-assay potency score (higher = more potent) was -1.44. Same read-out and setting: as for TACTTCTTGAACACATTCTTGT, the figure is 0.247. The sequence TAATGCTCTGAGTCTTTGCTCT had a sensor-assay potency score (higher = more potent) of -0.39. For TAGCCAATGAGTTTGATCTCAT, the sensor-assay potency score (higher = more potent) is -0.312.

In the next test the target is CBL. The test is described as above. To be noted: shRNA.
Sequence TTGAGGGAACACATACTCGCTG yielded a sensor-assay potency score (higher = more potent) of -0.612. The sequence ATCTTGACAAGATAGTACGGAG gave a sensor-assay potency score (higher = more potent) of -1.09. Take TTGGGTTCTGACACAACCGCAC: the sensor-assay potency score (higher = more potent) turned out to be 0.227. With TATCTTGACAAGATAGTACGGA, the sensor-assay potency score (higher = more potent) was determined as 0.0663. TGTTGTAGGATCACCATCCAGA returned a sensor-assay potency score (higher = more potent) of 0.05. The same measure, in the same setting: as for TTGCTTAGTTTTCTTCATCAAA, the figure is -1.12; as for TTTGGGTTCTGACACAACCGCA, -1.29; as for TTTATTGTGAGGGATTGTCTGG, -0.649. In turn, ATGCACTTCATGTAGAGCCTGT showed a sensor-assay potency score (higher = more potent) of 0.672.
